# Screening data from PubChem BioAssay.
# Compounds with a hit are over-represented: about 13% of the library has one in this group of screens.
# miR-21 act – qHTS Assay for Modulators of miRNAs and/orActivators of miR-21. HeLa miR-21 FLuc reporter, luciferase, 48 h. Potency, µM (doses to about 38.3 µM), for inactives: at the highest dose activity change, positive = activation, usual class: activators. 340,000 tested, under 10 active;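 note: % of control where 0% means no effect; miR-21 action dims this reporter so a rising signal means less miR-21 action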
#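 HeLa miR-21-FLuc reporter line, endogenous miR-21; 2000 cells/well in DMEM/10% FBS; compound titration up to ~40uM final, 48 h, 37 degree Celsius; luciferase detection reagent, 15 min lysis, CCD luminescence.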
# KDM4E inh – qHTS Assay for Inhibitors of Human Jumonji Domain Containing 2E (JMJD2E); Lysine-specific demethylase 4E (Homo sapiens), B2RXH2; JMJD2E catalytic domain, FDH-coupled NADH fluorescence (FDH is formaldehyde dehydrogenase); Potency, µM (doses to about 57.1 µM), without a hit: at the top dose activity change, negative = inhibition, actives largely listed as inhibitors; hit rate 1.6% among 230,000; AID 2147, 2009; active = well fitted inhibition curve with a large enough effect, not every such curve was filed as active; inconclusive = small, poorly fitted or top-dose-only effect, or another doubt; inactive = no such curve, though single readings can be large or run the other way;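 note: potency is the fitted concentration of half-maximal effect; 0% = wells with enzyme and -100% = buffer wells without enzyme; nearly all actives have a fitted effect of over 50% in size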
# Target sequence (B2RXH2 1-337 limits assumed): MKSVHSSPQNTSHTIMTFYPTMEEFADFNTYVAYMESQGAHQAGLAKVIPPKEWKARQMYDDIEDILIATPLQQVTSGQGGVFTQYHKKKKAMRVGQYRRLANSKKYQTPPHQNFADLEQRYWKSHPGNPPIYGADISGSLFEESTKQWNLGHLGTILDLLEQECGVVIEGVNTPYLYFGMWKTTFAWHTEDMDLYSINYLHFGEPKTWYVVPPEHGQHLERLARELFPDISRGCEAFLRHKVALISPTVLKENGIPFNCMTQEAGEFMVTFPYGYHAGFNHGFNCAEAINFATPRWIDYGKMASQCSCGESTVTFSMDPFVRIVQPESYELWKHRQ
# G9a inh – qHTS Assay for Inhibitors of Histone Lysine Methyltransferase G9a | G9a H3K9 monomethylation, AlphaScreen, 2 h | Histone-lysine N-methyltransferase EHMT2 (Homo sapiens), Q96KQ7 | Potency, µM (top dose mostly 102 µM), for inactives: at the top dose activity, negative = inhibition, usual class: inhibitors | hit rate 8.8% among 350,000; note: potency is the fitted concentration of half-maximal effect; % is set by controls: 0 for no effect and ±100 for the full control effect; nearly all actives have a fitted effect of over 75% in size
# Target sequence (Q96KQ7 913-1193 limits assumed): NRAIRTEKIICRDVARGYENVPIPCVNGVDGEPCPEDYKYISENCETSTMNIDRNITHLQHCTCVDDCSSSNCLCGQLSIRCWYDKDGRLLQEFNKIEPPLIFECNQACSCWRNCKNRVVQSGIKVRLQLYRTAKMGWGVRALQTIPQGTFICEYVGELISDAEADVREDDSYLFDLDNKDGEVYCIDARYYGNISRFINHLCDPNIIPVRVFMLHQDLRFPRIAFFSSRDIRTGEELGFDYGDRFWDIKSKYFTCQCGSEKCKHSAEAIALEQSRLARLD
#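 Enzyme 20 nM + cpd, 15 min RT; add b-H3K9 pep 500 nM / SAM 20 uM; 2 h RT; anti-H3K9me1 Ab 0.5 ug/mL + SA donor / anti-rabbit acceptor beads 20 ug/mL each, 10 min; AlphaScreen read.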
# Sfp PPTase inh – qHTS Assay for Inhibitors of Bacillus subtilis Sfp phosphopantetheinyl transferase (PPTase) | 4'-phosphopantetheinyl transferase ffp (Bacillus subtilis), Q9F4F7 | Biochemical Sfp PPTase activity, qHTS | Potency, µM, without a hit: largest response in the series, negative = inhibition, actives largely listed as inhibitors | hit rate 3.5% among 310,000 | AID 1490, 2009;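 note: the enzyme is Sfp with the accession as filed and its product quenches rhodamine fluorescence; potency is the fitted concentration of half-maximal effect; 0% = enzyme reaction without inhibitor and -100% = no enzyme wells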
#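 Buffer: 50 mM Hepes-Na pH 7.6, 10 mM MgCl2, 0.01% Nonidet P-40, 0.01% BSA. Enzyme 15 nM, pre-exposed to compound 15 min; substrates then added and fluorescence change tracked over 30 min.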
# ALDH1A1 inh – qHTS Assay for Inhibitors of Aldehyde Dehydrogenase 1 (ALDH1A1); Potency, µM (highest dose often 75.3 µM), without a hit: top-dose activity, negative = inhibition, actives largely listed as inhibitors; Purified ALDH1A1, NADH fluorescence, propionaldehyde substrate; Aldehyde dehydrogenase 1A1 (Homo sapiens), P00352; hit rate 7.3% among 220,000; active = well fitted inhibition curve with a large enough effect, not every such curve was filed as active; inconclusive = small, poorly fitted or top-dose-only effect, or another doubt; inactive = no such curve, though single readings can be large or run the other way;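 note: potency is the fitted concentration of half-maximal effect; plate controls were no enzyme wells and a reference inhibitor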
# LMNA splice mod – qHTS Assay for Modulators of Lamin A Splicing. hit rate 0.01% among 200,000. HeLa LMNA splicing GFP/RFP minigene ratio, 48 h. Potency, µM (doses to about 46.1 µM), for the others: top-dose ratio change, negative = inhibition, hits mostly inhibitors; active = well fitted inhibition curve with a large enough effect in the signal ratio, with a control signal flat, not every such curve was filed as active; inconclusive = small, poorly fitted or top-dose-only effect, or effect the other way, or a change in a side signal; the % refers to the signal ratio; note: potency is the fitted concentration of half-maximal effect; % is set by controls: 0 for no effect and ±100 for the full control effect
#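 S3 HeLa stable clones carrying a lamin A-EGFP splicing minigene plus DsRed2 were seeded at 600 cells/well in Opti-MEM with 2% FBS, pin-dosed and incubated 48 h at 37°C. Acumen cytometry (488 nm) gave the GFP/RFP total-intensity ratio.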
# * = called active by the depositor; ? = inconclusive; · = no result given; ! = repeats disagree; [ ] = another dose, or the depositor's remark. Unless noted, calls come from the whole dose curve; as a rule, active = well fitted curve in the direction sought with a large enough effect; inconclusive = small, poorly fitted or top-dose-only effect, or another doubt; inactive = no such curve, though single readings can be large; an effect the other way counts as inactive or inconclusive.
SMILES,miR-21 act,KDM4E inh,G9a inh,Sfp PPTase inh,ALDH1A1 inh,LMNA splice mod
Cn1nc(-c2ccc(N3CCN(CCO)CC3)c([N+](=O)[O-])c2)c2ccccc2c1=O,-4%,-4%,24%[12.7 µM],9%,4.5µM*,·
COc1cccc(Nc2ncc3nc(-c4ccc(Cl)cc4)c(=O)n(C4CC4)c3n2)c1,·,·,1%[0.501 µM],2%,?,4%
CCOc1ccccc1Nc1nc(-c2sc(C)nc2C)cs1,-19%,?,?,?,20µM*,·
COc1ccc(O[C@H]2C=C[C@@H](c3ccccc3)O[C@@H]2COC(=O)CC/C(C)=N/O[C@@H](C)c2cn([C@H](CO)Cc3ccccc3)nn2)cc1,4%,-20%,79µM*,9%,?,?
OCC(O)/C=N/Nc1nc(N2CCCCC2)nc(N2CCCCC2)n1 (stereo not given),1%,-13%,56µM*,13%,3%,·
CO/N=C(/C(=O)N[C@H]1C(=O)N2C(C(=O)O)=C(COC(C)=O)CSC12)c1csc(N)n1 (stereo not given in full),·,-15%,3%[2.33 µM],-32%,?,·
Cc1onc(-c2ccccc2)c1C(=O)OCC(=O)NC(C)c1ccc(Cl)cc1 (stereo not given),·,·,-1%[59 µM],·,·,·
COC(=O)C1=C[C@@H](C(=O)OC)C2C3=C(C(=O)[C@]2(C)NC(=O)c2ccccc2)[C@H](C)[C@@H]2C(=O)N(C)C(=O)[C@@H]2[C@@H]3C1 (stereo not given in full),·,·,·,1%,·,·
COc1cc(/C=N/Nc2nc3ccccc3[nH]2)ccc1O,-25%,?,-2%[59 µM],11µM*,-8%,-27%
Cn1nc(-c2ccccc2)c(-c2ccccc2)c(C(=O)Nc2ccccc2C(N)=O)c1=O,-8%,·,11%[59 µM],·,·,·
Cn1c(SCc2nc3ccccc3s2)nnc1-c1cccs1,-37%,-28%,45µM*,56µM*,?,2%
COc1cccc(NC(=O)CN2CCN(c3ccccc3F)CC2)c1,3%,-5%,-8%[12.7 µM],20%,10µM*,10%
COc1ccccc1NC(=O)CN1CCN(c2ccccc2F)CC1,-6%,10%,2%,9%,12%,15%
O=C(O)c1cccc(NC2=C(Cl)C(=O)c3ccccc3C2=O)c1,?,-30%,7.1µM*,25µM*,32µM*,·
COc1cc(C=O)c([N+](=O)[O-])cc1OC,·,262%,·,-4%,11µM*,·
Cc1cc(C)c(C)c(OCCNCc2ccccc2)c1,-1%,·,11µM*,-27%,·,·
COc1ccc(Cl)cc1NC(=S)NCc1ccc(S(N)(=O)=O)cc1,-4%,-1%,13%[59 µM],23%,17%,?
CC(Nc1n[nH]c(=S)[nH]c1=O)C(=O)OCc1ccccc1 (stereo not given),-6%,-6%,-10%[59 µM],-25%,?,0%
COc1ccc(-n2c(=S)[nH]c3cc(C(=O)N4CCN(c5ccccc5)CC4)ccc3c2=O)c(OC)c1,10%,·,8%,2%,·,·
CC1(C)CC(=O)c2sc(NC(=O)c3ccco3)nc2C1,-13%,-9%,-16%,-1%,22µM*,-2%
COc1cc(S(=O)(=O)N(Cc2ccccn2)Cc2ccco2)ccc1-n1cnnn1,-1%,9%,?,-5%,8%,0%
COc1ccc(C(=O)C(/C=N/O)=N/Nc2ccc(F)cc2)cc1,6%,-4%,18µM*,-2%,15%,-15%[46 µM]
COc1ccc(O[C@H]2C=C[C@@H](c3ccccc3)O[C@H]2CO/N=C(/C)CCC(=O)OC[C@@H]2O[C@H](C#Cc3ccccc3)C=C[C@@H]2Oc2ccc(C)cc2)cc1,·,·,·,5%,-5%[13.5 µM],·
CCOc1ccc(NC(=O)Cn2c(=O)oc3cc(S(=O)(=O)N4CCC(C)CC4)ccc32)cc1,4%,·,-5%[59 µM],·,·,·
CC(=O)NC(=S)Nc1ccc(NC(=O)COc2ccc(Cl)cc2)cc1,-2%,-8%,5.6µM*,-2%,-10%,9%
SMILES,miR-21 act,KDM4E inh,G9a inh,Sfp PPTase inh,ALDH1A1 inh,LMNA splice mod
CCc1ccccc1N(C)S(=O)(=O)c1ccc2[nH]cc(C(=O)O)c(=O)c2c1,2%,?,45µM*,25%,-6%,-9%[46 µM]
Cc1nc(-c2ccc(F)cc2)sc1CCNC(=O)c1cccs1,-1%,·,18%[59 µM],·,·,?
O=C(CCN1C(=O)c2ccccc2Sc2ncccc21)Nc1ccc(F)cc1,2%,·,?,·,·,·
Cc1cc(C)c[n+](CC(=O)c2ccc(C)c([N+](=O)[O-])c2)c1,2%,·,·,13%,·,·
C(=N\Nc1nn2cnnc2c2ccccc12)/c1ccco1,-8%,-22%,-24%,50µM*,-9%,·
NS(=O)(=O)c1ccc(CCNS(=O)(=O)c2ccccc2)cc1,3%,-2%,-8%,4%,8.9µM*,·
COc1ccc(N2C(=O)CC(N3CCN(c4cccc(Cl)c4)CC3)C2=O)cc1 (stereo not given),-10%,·,14%,5%,·,·
COC(=O)C1=C(C)N(Cc2ccccc2)C(=O)N[C@H]1c1cccc(F)c1,·,5%[11.4 µM],·,15%,?,?
COc1cc(/C=C/C(=O)c2ccc(O)cc2)ccc1OCC#N,?,-1%,-13%[59 µM],-20%,?,?
Cc1ccc2cccc(OCC(=O)NCc3ccco3)c2n1,3%,?,-22%[59 µM],28µM*,-8%,5%
Cc1cccc(OCC(O)CN2CCN(c3ccccn3)CC2)c1C (stereo not given),-1%,·,45µM*,-2%,·,·
Cc1ccc(OCCCn2ccnc2)cc1C,-5%,5%,-36%[59 µM],15%,-9%,-2%
CCOc1ccc(S(=O)(=O)NCCN2CCOCC2)c2ccccc12,-3%,-5%,1%[59 µM],79µM*,-6%,-8%
CN(c1ccccc1)S(=O)(=O)c1cccc(C(=O)Nc2nn[nH]n2)c1,1%,-4%,·,-1%,-5%,·
CSCSC1=C(C#N)C(c2ccc(Cl)cc2)C(C(C)=O)=C(C)N1 (stereo not given),15%,?,7.9µM*,10µM*,8.9µM*,?
Cc1oc2ncn(CC(C)C)c(=O)c2c1C(=O)N(CCN(C)C)Cc1ccccc1,-6%,·,0%[59 µM],·,·,4%[46 µM]
O=C(O)CCNCC(=O)O,·,·,·,·,11%[13.5 µM],·
CC(=O)N1CCCc2cc(S(=O)(=O)N(C)CC(=O)Nc3cccc(C)c3C)ccc21,3%,·,3%[59 µM],·,·,14%[46 µM]
CN(c1ncc(C(F)(F)F)cc1Cl)n1cc(C(N)=O)c2ccccc2c1=O,0%,-11%,-11%,-1%,25µM*,-4%
O=C(O)c1ccc2c(c1)C(=O)N([C@H](Cc1ccc(-c3ccccc3)cc1)C(=O)O)C2=O,·,·,-12%[12.7 µM],16%,·,·
CC(C)c1ccc(N(CC(=O)NC2CCCC2)C(=O)CCC(=O)Nc2nccs2)cc1,0%,·,-6%,7%,·,·
O=C(CCCn1c(=S)[nH]c2ccsc2c1=O)NCc1ccco1,-1%,1%,?,?,4%,11%
CCOc1ccccc1NC(=O)CCS(=O)(=O)c1ccc2c(c1)CCN2C(C)=O,-1%,·,14%,7%,·,·
